Lassa entry inh: qHTS for Inhibitors of binding or entry into cells for Lassa Virus. Lassa virus pseudotype entry inhibition, cell reporter. Potency, µM (top dose mostly 37.9 µM), most hits filed as inhibitors. 300,000 tested, 1.2% active. AID 540256, 2011; calls by dose curve; tested in HEK293 cells; note: nearly all actives have a fitted effect of over 50% in size
HCV inh: qHTS Assay for Inhibitors of Hepatitis C Virus (HCV); Huh7.5.1 HCVcc-Cre infection, luciferase reporter, 44 h; Potency, µM (top dose mostly 41.8 µM), usual class: inhibitors; 340,000 tested, 3.4% active
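Cells seeded at 1,000/well and cultured 4 h, then compounds added followed by HCVcc-Cre virus (~0.5 moi). After 44 h further culture, luciferase substrate was added, plates held 15 min at room temperature, and luminescence read for 15 sec.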
MARV entry inh: qHTS for inhibitors of binding or entry into cells for Marburg Virus. Marburg virus pseudotyped entry inhibition, cell reporter. AID 540276, 2011. Potency, µM (highest dose often 37.8 µM), most hits filed as inhibitors. 300,000 tested, 1.8% active; calls by dose curve; tested in HEK293 cells
HCMV antiviral: qHTS Assay for inhibitors of the human cytomegalovirus (HCMV); AID 1259415, 2018; HFF cells, HCMV-luciferase reporter, 72 h; hits give low values; 410,000 tested, 4.5% active; activity change, negative = inhibition, % at 57.5 µM; in the data active = activity change below about -60%; inconclusive = no clear call, values can overlap the other calls; inactive = above about -39%
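Two-dose cell screen: HFF monolayers treated with compounds and infected with luciferase-expressing HCMV at 1 PFU/cell, 72 h at 37C, then lysed for luciferase measurement.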
FMDV antiviral: High Throughput Screening for Foot and Mouth Disease Virus Antivirals. FMDV antiviral cell-based qHTS. 410,000 tested, 1.2% active. Potency, µM (highest dose often 57.9 µM), hits mostly inhibitors. AID 1159524, 2015; calls by dose curve; tested in HEK293T cells; note: read-out not given here; nearly all actives have a fitted effect of over 45% in size
Giardia FBPA inh: qHTS Assay for Inhibitors of Fructose-1,6-bisphosphate Aldolase from Giardia Lamblia | A8B2U2 | purified Giardia FBPA | Potency, µM (highest dose often 59.6 µM), hits mostly inhibitors | 290,000 tested, 0.71% active; note: nearly all actives have a fitted effect of over 55% in size
Target sequence (A8B2U2 whole entry, looked up): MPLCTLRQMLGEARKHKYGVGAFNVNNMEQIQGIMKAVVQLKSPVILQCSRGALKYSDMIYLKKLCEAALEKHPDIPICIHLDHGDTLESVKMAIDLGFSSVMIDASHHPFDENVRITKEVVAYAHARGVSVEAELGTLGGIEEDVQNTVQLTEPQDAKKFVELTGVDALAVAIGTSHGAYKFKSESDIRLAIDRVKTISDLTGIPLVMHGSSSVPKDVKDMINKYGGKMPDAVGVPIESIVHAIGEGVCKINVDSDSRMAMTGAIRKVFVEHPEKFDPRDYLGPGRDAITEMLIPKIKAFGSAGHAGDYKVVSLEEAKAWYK
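Giardia FBPA (40 nM reagent) was preincubated 10 min at RT with compound (up to 57.5 uM final), then substrate plus GAPDH/TPI/NAD/arsenate coupling system with diaphorase/resazurin was added; resorufin fluorescence (525/598 nm) was read after 20 min.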
Each line names hits and unclear results; the compound was inactive in the other large screens. The list is not random: actives were taken first. Their share in the collection is about 8.3%. Unless noted, calls come from the whole dose curve; as a rule, active = well fitted curve in the direction sought with a large enough effect; inconclusive = small, poorly fitted or top-dose-only effect, or another doubt; inactive = no such curve, though single readings can be large; an effect the other way counts as inactive or inconclusive.

O=C(On1c(-c2ccccc2)nc2ccccc2c1=O)c1ccco1	Lassa entry inh inconclusive, HCV inh inconclusive, Giardia FBPA inh inconclusive (no result: FMDV antiviral)
O=C1/C(=C/c2ccco2)SC(=S)N1C1CCS(=O)(=O)C1 (centres undefined)	HCMV antiviral inconclusive, Giardia FBPA inh inconclusive (no result: Lassa entry inh, MARV entry inh)
CSc1ccc(C2c3[nH]c4ccccc4c3CCN2C(=O)CCc2ccccc2)cc1 (centres undefined)	Lassa entry inh 2.5µM, HCMV antiviral -79 (no result: HCV inh, MARV entry inh, Giardia FBPA inh)
Nc1cc(=O)[nH]c(=O)n1-c1cccc(F)c1	HCMV antiviral -84.1
CCOC(=O)CSc1nc(Cc2ccccc2)nc2ccccc12	HCMV antiviral -66.3
COc1ccc(-c2csc3ncnc(NCCN4CCOCC4)c23)cc1	Lassa entry inh inconclusive, HCV inh inconclusive, MARV entry inh inconclusive, HCMV antiviral -66, FMDV antiviral inconclusive
O=C(CNC(=O)C12CC3CC(CC(C3)C1)C2)N1CCN(S(=O)(=O)/C=C/c2ccccc2)CC1	Lassa entry inh inconclusive, HCMV antiviral -72, FMDV antiviral 40µM
Cn1c(/C=C/c2ccc(Cl)cc2)c([N+](=O)[O-])c(=O)n(C)c1=O	HCV inh inconclusive, HCMV antiviral -98, FMDV antiviral 18µM (no result: Lassa entry inh, MARV entry inh)
Nc1ccc(C(=O)N(CCO)CCO)cc1	none
Cc1ccc(C(=O)OCC(=O)c2cc(C)n(CC3CCCO3)c2C)cc1 (centres undefined)	HCV inh inconclusive, MARV entry inh inconclusive
COc1ccccc1CNC(=O)COC(=O)Cc1c(Cl)cccc1Cl	none (no result: Lassa entry inh, MARV entry inh)
CCc1ccc(CNCc2cccs2)cc1	none (no result: Lassa entry inh)
C[C@H]1CC[C@H]2C(=O)O[C@H](COc3ccc(C(C)(C)C)cc3)CN2[C@@H]1c1ccc(Br)cc1	none (no result: Lassa entry inh, HCV inh, HCMV antiviral, FMDV antiviral, Giardia FBPA inh)
CC1CN(S(=O)(=O)c2cccc(C(=O)Nc3ccc(N4CCCCC4)cc3)c2)CC(C)O1 (centres undefined)	none (no result: Lassa entry inh, HCV inh, MARV entry inh, Giardia FBPA inh)
COc1ccc(C(=O)c2ccccc2)c2c(O)ccc(C(=O)c3ccccc3)c12	Lassa entry inh inconclusive, HCV inh 2.5µM, MARV entry inh 14µM, HCMV antiviral -79, FMDV antiviral 13µM
COC(=O)C1=C(C)[C@@H](O)[C@@H](C)[C@](C)(c2cc(OC)c(C)c(OC)c2COc2ccccc2)O1	none (no result: HCV inh, HCMV antiviral, FMDV antiviral)
COc1ccc(-c2cc3ccc(O)c(CN4CCOCC4)c3oc2=O)cc1OC	none (no result: HCV inh, MARV entry inh, Giardia FBPA inh)
Cc1ccc(-c2csc3ncnc(NCCC(=O)O)c23)cc1	none
CC(NCc1ccc(-c2ccccc2)cc1)C(O)c1ccccc1 (centres undefined)	Lassa entry inh 4.61µM, HCV inh inconclusive, MARV entry inh inconclusive, HCMV antiviral -101.2, FMDV antiviral inconclusive
CN(C)S(=O)(=O)c1ccc(C(=O)Nc2ccnn2C2CCCCC2)cc1	MARV entry inh inconclusive, FMDV antiviral 28µM
O=C(Cn1nnc(-c2ccccc2)n1)N/N=C/c1ccco1	HCV inh 13µM, MARV entry inh inconclusive
COc1ccc(/C(C)=N/NC(=O)CNC(=O)/C=C\c2ccccc2)c(OC)c1	HCMV antiviral -85.9 (no result: Lassa entry inh, MARV entry inh)
O=[N+]([O-])c1ccc2nc(C3CCCCC3)[nH]c2c1	HCV inh inconclusive, MARV entry inh inconclusive
O=C1Nc2cc(C(=O)NCCCN3CCCC3)ccc2S/C1=C/c1cccc(Cl)c1	none (no result: Lassa entry inh, HCV inh, MARV entry inh, Giardia FBPA inh)
Cc1cc(C(=O)NNC(=O)Nc2ccc(Cl)cc2)no1	none
COc1ccc(OC)c(NC(=O)c2cccc(N3C(=O)C4C5C=CC(C6CC56)C4C3=O)c2)c1 (centres undefined)	HCV inh inconclusive, HCMV antiviral inconclusive, FMDV antiviral 25µM (no result: Lassa entry inh, MARV entry inh, Giardia FBPA inh)
O=C1/C(=C\c2ccco2)SC(=S)N1C1CCS(=O)(=O)C1 (centres undefined)	MARV entry inh inconclusive, HCMV antiviral -73.5, Giardia FBPA inh inconclusive
COc1cc(N(C)C)cc(CN(C)CCc2ccc([N+](=O)[O-])cc2)c1O	Giardia FBPA inh 7.92µM (no result: Lassa entry inh, HCV inh, MARV entry inh, HCMV antiviral, FMDV antiviral)
CC1CN(S(=O)(=O)c2cccc(C(=O)Nc3ccccc3N3CCCC3)c2)CC(C)O1 (centres undefined)	Lassa entry inh inconclusive, HCV inh 32µM, MARV entry inh inconclusive, FMDV antiviral inconclusive (no result: Giardia FBPA inh)
O=C(N/N=C/c1cc([N+](=O)[O-])ccc1O)c1cccc2ccccc12	HCMV antiviral -112 (no result: Lassa entry inh, HCV inh, MARV entry inh, FMDV antiviral)

Screening results as filed in PubChem BioAssay.
